Hits are enriched below; roughly 2% of the tested compounds scored in any of these assays.
ASM inhibitor: blocks human secretory acid sphingomyelinase; placental ASM, HMU-PC fluorogenic substrate, 60 min; Potency, µM (top dose mostly 57.5 µM), for the others: top-dose activity change, negative = inhibition, most hits filed as inhibitors; 0.006% of 340,000 active; AID 504937
Target sequence (P17405 47-631 limits assumed): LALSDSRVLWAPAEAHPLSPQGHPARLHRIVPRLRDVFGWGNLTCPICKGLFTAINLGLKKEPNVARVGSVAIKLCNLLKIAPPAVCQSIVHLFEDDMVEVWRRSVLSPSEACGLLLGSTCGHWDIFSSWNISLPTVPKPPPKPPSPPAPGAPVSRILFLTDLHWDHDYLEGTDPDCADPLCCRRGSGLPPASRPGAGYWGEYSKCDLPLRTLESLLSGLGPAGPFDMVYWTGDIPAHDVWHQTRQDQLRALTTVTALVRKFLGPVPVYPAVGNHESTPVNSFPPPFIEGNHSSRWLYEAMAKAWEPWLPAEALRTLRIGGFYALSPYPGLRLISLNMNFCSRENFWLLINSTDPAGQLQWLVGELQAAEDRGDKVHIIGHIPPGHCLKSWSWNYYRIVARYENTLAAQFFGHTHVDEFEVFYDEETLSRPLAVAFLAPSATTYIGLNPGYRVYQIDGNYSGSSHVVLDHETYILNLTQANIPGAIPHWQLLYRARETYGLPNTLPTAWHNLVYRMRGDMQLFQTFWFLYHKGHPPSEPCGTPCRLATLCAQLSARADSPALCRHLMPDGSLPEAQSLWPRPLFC
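Human placenta-derived ASM preincubated with compound 10 min at room temperature, then reacted with 9 uM (final) fluorogenic HMU-PC substrate for 60 min at 37 C. Stop solution raises pH to 10; fluorescence read at Ex 386/Em 447 nm.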
TDP-43 yeast inh: rescues yeast growth from TDP-43 toxicity; TDP-43 expressing yeast growth rescue, BacTiter-Glo, 24 h; Potency, µM (highest dose often 46.1 µM), inactives show top-dose growth rescue (activation), hits mostly activators; 1.8% of 410,000 active; AID 652104; further: % of control where 0% means no effect; nearly all actives have a fitted effect of over 50% in size
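Yeast cells expressing TDP-43 under galactose induction are exposed to compounds for 24 hr at 30 deg C. BacTiter-Glo luminescence measures growth, so protective compounds score as activators.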
Abeta yeast res: compounds reversing amyloid beta toxicity in yeast. yeast expressing A-beta42, growth rescue, OD600, 48 h; response scale: 0% DMSO, 100% iron-clioquinol control. Potency, µM (top dose mostly 46.1 µM), most hits filed as activators. 0.063% of 410,000 active; further: nearly all actives have a fitted effect of over 55% in size
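Yeast A-beta toxicity model in growth medium with pinned compounds, 48 h at 30 C; growth read as absorbance at 600 nm. Normalized to FeCl3/clioquinol equimolar mix (positive) and DMSO (negative).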
Rango dissoc inh: inhibitors of RanGTP-induced Rango-importin beta complex dissociation; Biochemical FRET Rango-importin beta, RanGTP-induced dissociation; 0.071% of 340,000 active; Potency, µM (titrated, usually from 46.1 µM), for inactives: top-dose activity change, negative = inhibition; O95149+P62826; calls by dose curve; further: % of control where 0% means no effect; nearly all actives have a fitted effect of over 45% in size
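Recombinant Rango FRET biosensor (EYFP–snurportin 1 IBB–cerulean CFP10) at 0.1 uM premixed with 0.25 uM importin beta in PBS, 1 mM DTT, 0.02% Tween-20, 0.1% BSA. Compound added 5 min; RanGTP-RCC1 (0.6 uM Ran, 2 mM GTP, 0.2 uM RCC1) then triggers release, read at 45 min.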
Rango-impB inh: Rango-importin beta binding inhibition | Potency, µM (titrated, usually from 92.2 µM), for the others: top-dose inhibition of complex formation | AID 540263 | Q14974 | Rango CFP/YFP FRET sensor + importin beta, 45 min | 0.031% of 340,000 active; calls by dose curve;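 further: 0% = DMSO wells and 100% = buffer wells lacking importin beta; nearly all actives have a fitted effect of over 15% in size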
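Inhibition scored from the CFP 486 nm/YFP 530 nm FRET ratio 45 min after adding 0.125 microM importin beta to 50 nM Rango biosensor preincubated 5 min with compound (room temperature, PBS with DTT, Tween-20, BSA). No-importin wells as positive control.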
aSyn yeast inh: alpha-synuclein toxicity inhibition in yeast; 0.14% of 370,000 active; Potency, µM (series often up to 46.1 µM), without a hit: at the highest dose growth rescue (activation), hits mostly activators; Yeast expressing alpha-synuclein, growth rescue, BacTiter-Glo, 24 h; AID 652106; further: % of control where 0% means no effect; nearly all actives have a fitted effect of over 65% in size
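Screening used galactose-induced yeast with toxic alpha-synuclein levels, exposed to compound for 24 hr at 30 deg C. Cell growth, read with BacTiter-Glo luminescence, gave the measured signal.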
* hit, by the source's call. Unless noted, the call rests on the fitted dose curve; in most records, active means well fitted curve in the direction sought with a large enough effect; inconclusive means small, poorly fitted or top-dose-only effect, or another doubt; inactive means no such curve, though single readings can be large; an effect the other way counts as inactive or inconclusive. Potency means the concentration at half of the fitted maximal effect.

How did Clc1ccccc1-c1nc(-c2cccnc2)no1 do in these assays?
ASM inhibitor: -0.8%; TDP-43 yeast inh: inconclusive; Abeta yeast res: inactive; Rango dissoc inh: 6.3%; Rango-impB inh: 2.0%; aSyn yeast inh: 4.1%

What do the screens show for `O=C(CSCc1ccccc1Cl)N/N=C/c1ccco1`?
ASM inhibitor: 1.8%; TDP-43 yeast inh: 12.6µM*; Abeta yeast res: inactive; Rango dissoc inh: -13.7%; Rango-impB inh: -0.3%; aSyn yeast inh: -8.6%

What do the screens show for `CCCn1c(NC(=O)C2CCN(C(=O)c3ccccc3C)CC2)nc2ccccc21`?
ASM inhibitor: -5.6%; TDP-43 yeast inh: inconclusive; Abeta yeast res: inactive; Rango dissoc inh: 10.0%; Rango-impB inh: -0.4%; aSyn yeast inh: 1.0%

What do the screens show for `COc1ccccc1NC(=O)Cn1c(=O)n(-c2cccc(Cl)c2)c(=O)c2c1c1cc(C)ccc1n2C`?
TDP-43 yeast inh: 20.4%; Abeta yeast res: inactive

Results for Cc1cc(Cl)ccc1C(=O)C1CCCN(C(=O)c2ccsc2)C1 (stereo not given) ?
ASM inhibitor: -3.7%; TDP-43 yeast inh: 12.6µM*; Abeta yeast res: inactive; Rango dissoc inh: 19.2%; Rango-impB inh: 1.8%; aSyn yeast inh: 9.9%

Results for Cc1ccccc1NC(=O)c1nc(S(C)(=O)=O)ncc1Cl ?
ASM inhibitor: 2.2%; TDP-43 yeast inh: 10µM*; Abeta yeast res: inactive; Rango dissoc inh: -7.9%; Rango-impB inh: -2.8%; aSyn yeast inh: 18.0%

What do the screens show for `O=C(NC(=S)Nc1ccc(S(=O)(=O)NC2CCCCC2)cc1)c1cccs1`?
ASM inhibitor: -8.5%; TDP-43 yeast inh: 22.4µM*; Abeta yeast res: inconclusive; Rango dissoc inh: 12.1%; Rango-impB inh: -0.2%; aSyn yeast inh: inconclusive

How did CCCN1C(=O)/C(=C/c2ccc(C)s2)NC1=S do in these assays?
ASM inhibitor: -4.0%; TDP-43 yeast inh: 11.2µM*; Abeta yeast res: inactive; Rango dissoc inh: inconclusive; Rango-impB inh: inconclusive; aSyn yeast inh: -7.8%

What do the screens show for `Cc1cccc(CS(=O)(=O)c2ncc(Cl)c(C(=O)NCc3ccccc3)n2)c1`?
ASM inhibitor: 0.9%; TDP-43 yeast inh: 7.94µM*; Abeta yeast res: inactive; Rango dissoc inh: 2.8%; Rango-impB inh: -3.2%; aSyn yeast inh: 19.5%

Results for CC1=NNC(=O)C1CC(=O)N/N=C/C(Br)=C/c1ccccc1 (stereo not given) ?
ASM inhibitor: -0.4%; TDP-43 yeast inh: 14.1µM*; Abeta yeast res: inactive; Rango dissoc inh: 20.7%; Rango-impB inh: -2.1%; aSyn yeast inh: 12.5%

How did COc1ccc(Nc2nc3c(S(=O)(=O)c4ccccc4)nnn3c3ccsc23)cc1OC do in these assays?
TDP-43 yeast inh: -15.4%; Abeta yeast res: inactive

What do the screens show for `Cc1nn(C)c(C(=O)Nc2ccc(S(=O)(=O)NC34CC5CC(CC(C5)C3)C4)cc2)c1Br`?
ASM inhibitor: -18.2%; TDP-43 yeast inh: 4.2%; Abeta yeast res: inconclusive; Rango dissoc inh: -0.2%; Rango-impB inh: -0.4%; aSyn yeast inh: 22.4µM*

Results for CCC(C)(C)c1ccc(Oc2cccc(C(=O)O)c2)cc1 ?
ASM inhibitor: 6.8%; TDP-43 yeast inh: -28.5%; Abeta yeast res: inactive; Rango dissoc inh: 19.3%; Rango-impB inh: 1.2%; aSyn yeast inh: 0.891µM*

Results for CCS(=O)(=O)c1oc(-c2ccc(F)cc2)nc1S(=O)(=O)c1ccc(Br)cc1 ?
TDP-43 yeast inh: 28.2µM*; Abeta yeast res: inactive

Results for Cc1ccc2c(c1)N(C(=O)c1ccc(F)cc1)C(C)(C)CC2(C)c1ccccc1 (stereo not given) ?
TDP-43 yeast inh: -9.7%; Abeta yeast res: inactive

Results for CCCC(=O)Nc1nc(C)c(-c2csc(Nc3ccc(Cl)cc3)n2)s1 ?
ASM inhibitor: -19.2%; TDP-43 yeast inh: 14.1µM*; Abeta yeast res: inactive; Rango dissoc inh: -10.5%; Rango-impB inh: inconclusive; aSyn yeast inh: -1.5%

What do the screens show for `Cc1ccc(N2C(=O)[C@@H]3CSC(c4ccc(Cl)cc4)N3C2=O)cc1` (stereo not given in full)?
TDP-43 yeast inh: 25.1µM*; Abeta yeast res: inactive

How did COc1ccccc1C(=O)Nc1cccc2cccnc12 do in these assays?
ASM inhibitor: -7.9%; TDP-43 yeast inh: 3.16µM*; Abeta yeast res: inactive; Rango dissoc inh: -9.9%; Rango-impB inh: -0.2%; aSyn yeast inh: 8.6%

How did Cc1cccc(NC(=O)CN2C(=O)S/C(=C\c3cc(C)n(C)c3C)C2=O)c1 do in these assays?
ASM inhibitor: 15.5%; TDP-43 yeast inh: inconclusive; Abeta yeast res: inactive; Rango dissoc inh: 23.1µM*; Rango-impB inh: inconclusive; aSyn yeast inh: -0.4%

How did Cc1cc(NC(=O)c2ccc(Cl)cc2Cl)n(-c2ccccc2)n1 do in these assays?
ASM inhibitor: 2.3%; TDP-43 yeast inh: 20µM*; Abeta yeast res: inactive; Rango dissoc inh: 21.9%; Rango-impB inh: 0.6%; aSyn yeast inh: -4.6%

How did O=C(NCC(c1cccs1)S(=O)(=O)c1cccs1)c1ccc(C(F)(F)F)cc1 (stereo not given) do in these assays?
TDP-43 yeast inh: 8.7%; Abeta yeast res: inactive

Results for Cn1c(SCc2ccc(F)cc2)nc2ccc(C(=O)NCc3cccc(Cl)c3)cc21 ?
TDP-43 yeast inh: -1.2%; Abeta yeast res: inactive

Results for CCn1cc(C(=O)Nc2cccc(Cl)c2)c2cc(OC)c(OC)cc2c1=O ?
TDP-43 yeast inh: inconclusive; Abeta yeast res: inactive

What do the screens show for `O=C(CBr)c1ccc(Oc2ccc(C(=O)C[n+]3cccc(Br)c3)cc2)cc1`?
aSyn yeast inh: 4.8%

What do the screens show for `O=C(NCc1ccncc1)C1Cc2c(-c3ccc4c(c3)OCO4)ccnc2O1` (stereo not given)?
TDP-43 yeast inh: 1.4%; Abeta yeast res: inactive; aSyn yeast inh: 0.0%

How did Fc1ccc(CSc2nnc(-c3ccccn3)o2)cc1 do in these assays?
ASM inhibitor: 3.3%; TDP-43 yeast inh: 12.6µM*; Abeta yeast res: inactive; Rango dissoc inh: 7.1%; Rango-impB inh: 2.7%; aSyn yeast inh: -2.2%

How did COc1ccc(C(=O)NCC(c2cccnc2)N2CCc3ccccc32)cc1OC (stereo not given) do in these assays?
TDP-43 yeast inh: 0.0%; Abeta yeast res: inactive

What do the screens show for `Ic1ccc(/C=C2\C=Cc3ccccc32)cc1`?
aSyn yeast inh: -5.6%

How did COc1ccc(/C(N)=N/OC(=O)C2CCCCC2)cc1OC do in these assays?
ASM inhibitor: -3.6%; TDP-43 yeast inh: 17.2%; Abeta yeast res: inactive; Rango dissoc inh: inconclusive; Rango-impB inh: 2.4%; aSyn yeast inh: -1.5%

How did CC(C)(CC(=O)OCC(=O)Nc1ccc(F)c(Cl)c1)CC1=NS(=O)(=O)c2ccccc2N1 do in these assays?
TDP-43 yeast inh: 14.9%; Abeta yeast res: inactive

How did C=CCOc1ccc(/C=C/C(=O)OCC(=O)NCCc2ccccc2)cc1 do in these assays?
ASM inhibitor: -7.9%; TDP-43 yeast inh: 25.1µM*; Abeta yeast res: inactive; Rango dissoc inh: 17.5%; Rango-impB inh: 1.1%; aSyn yeast inh: 24.2%

Screening data: PubChem, National Center for Advancing Translational Sciences (NCATS)
